Records with an inconclusive call do not appear. Activity calls are given as the source filed them. Rule for the calls: active = hit-call score of the fitted dose curve at least 0.9, where 1 is the maximum; inconclusive = response in the unintended direction; inactive = score below 0.9.
What follows are compounds tested against Estrogen receptor (Homo sapiens) + Estrogen receptor beta (Homo sapiens) (UniProt P03372+Q92731) (assay: OT_ER_ERaERb_1440: Odyssey Thera (OT) 24-hour HEK293T Protein-Complementation Assay for Estrogen Receptor-alpha/-beta Homodimer (AID 2283356);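 note: hits raise reporter fluorescence and both agonists and antagonists give an increase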).
Estrogen receptor (Homo sapiens) + Estrogen receptor beta (Homo sapiens), sequence (P03372 whole entry, looked up, the tested form may be a part): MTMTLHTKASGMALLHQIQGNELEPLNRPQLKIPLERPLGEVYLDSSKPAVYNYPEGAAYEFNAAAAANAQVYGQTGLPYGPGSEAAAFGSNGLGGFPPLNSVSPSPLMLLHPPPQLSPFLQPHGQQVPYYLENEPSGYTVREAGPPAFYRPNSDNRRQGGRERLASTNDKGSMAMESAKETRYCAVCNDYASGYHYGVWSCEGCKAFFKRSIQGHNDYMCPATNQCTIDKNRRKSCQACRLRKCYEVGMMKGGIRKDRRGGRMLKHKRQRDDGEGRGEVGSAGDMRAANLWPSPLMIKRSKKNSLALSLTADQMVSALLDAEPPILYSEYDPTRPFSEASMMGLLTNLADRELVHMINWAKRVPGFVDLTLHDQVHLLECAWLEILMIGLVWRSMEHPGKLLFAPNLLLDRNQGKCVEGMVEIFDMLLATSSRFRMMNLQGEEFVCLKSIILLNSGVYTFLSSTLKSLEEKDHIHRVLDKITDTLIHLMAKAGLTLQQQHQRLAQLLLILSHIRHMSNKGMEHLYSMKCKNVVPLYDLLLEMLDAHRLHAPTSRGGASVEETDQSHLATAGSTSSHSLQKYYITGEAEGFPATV
Estrogen receptor (Homo sapiens) + Estrogen receptor beta (Homo sapiens), sequence (Q92731 whole entry, looked up, the tested form may be a part): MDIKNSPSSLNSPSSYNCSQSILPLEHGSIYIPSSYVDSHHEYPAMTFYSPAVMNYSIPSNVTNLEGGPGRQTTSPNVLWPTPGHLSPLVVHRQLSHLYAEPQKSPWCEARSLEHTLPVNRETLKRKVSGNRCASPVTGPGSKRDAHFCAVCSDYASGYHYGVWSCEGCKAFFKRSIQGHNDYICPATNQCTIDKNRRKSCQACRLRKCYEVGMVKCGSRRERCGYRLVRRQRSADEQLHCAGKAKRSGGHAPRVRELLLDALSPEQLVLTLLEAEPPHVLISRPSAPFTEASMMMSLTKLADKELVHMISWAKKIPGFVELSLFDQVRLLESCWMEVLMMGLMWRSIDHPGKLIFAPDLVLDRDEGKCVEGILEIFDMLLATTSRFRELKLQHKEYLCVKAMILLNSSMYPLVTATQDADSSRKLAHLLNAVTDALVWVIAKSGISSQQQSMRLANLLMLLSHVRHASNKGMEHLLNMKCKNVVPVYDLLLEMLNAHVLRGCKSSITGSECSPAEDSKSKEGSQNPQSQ
Procedure: OT_ER_ERaERb_1440 is a cell-based assay that uses HEK293T, a human kidney cell line, with measurements taken at 24 hours after chemical dosing in a 384-well plate.OT_ER_ERaERb_1440 is one of one assay component(s) measured or calculated from the OT_ER_ERaERb_1440 assay. It is designed to make measurements of protein fragment complementation, a form of binding reporter, as detected with fluorescence intensity signals by Protein-fragment Complementation technology.Data from the assay component OT_ER_ERaERb_1440 was analyzed into 1 assay endpoint. This assay endpoint, OT_ER_ERaERb_1440, was analyzed in the positive analysis fitting direction relative to DMSO as the negative control and baseline of activity. Using a type of binding reporter, measures of receptor for gain-of-signal activity can be used to understand the binding at the pathway-level as they relate to the gene ESR1 and ESR2. Furthermore, this assay endpoint can be referred to as a primary readout, because the performed assay has only produced 1 assay endpoint. To generalize the intended target to other relatable targets, this assay endpoint is annotated to the nuclear receptor intended target family, where the subfamily is steroidal.
Protein-fragment complementation assay, or PCA, is a method for the identification and quantification of protein-protein interactions. In the PCA, the proteins of interest ("bait" and "prey") are each covalently linked to fragments of a third protein (e.g. DHFR, which acts as a "reporter"). Interaction between the bait and the prey proteins brings the fragments of the reporter protein in close proximity to allow them to form a functional reporter protein whose activity can be measured. The OT ER alpha / ER beta assay is a heterodimer PCA of the ligand binding domain (LBD) of ER alpha (amino acids 310-547) and human ER beta (amino acids 263-489) stably expressed in HEK293T cells. […] Fluorescent signal in the basal state of the assay is very low and is primarily punctuate and cytoplasmic. Modulation of this assay is quantified as an increase in mean fluorescence intensity in the nucleus (for agonists) or in the nucleus and cytoplasm (antagonists) relative to vehicle controls, and can be quantified on a high content imaging device or a laser scanning cytometer. The latter instrument is favored for this assay because of the rapid mode of data acquisition, the ability to acquire data from the entire cell population in a well (as opposed to a fraction of the well on the high content devices) and the larger dynamic range typically achieved with this instrument. To assess sensitivity of the ER alpha/ER beta LBD assay to ligand, cells were treated with the ER agonist 17- beta-estradiol (E2) in 10-point concentration- response format for 24 hours and monitored response on a laser scanning plate cytometer (Acumen eX3; TTP Lab Tech).

SMILES | outcome | AC50
CSc1ccc(Oc2ccc(S(N)(=O)=O)cc2CN(C)C)cc1C | inactive | –
CCCCCCCCCCCCCCCCO | inactive | –
CC(C)OC(=O)C(C)(C)Oc1ccc(C(=O)c2ccc(Cl)cc2)cc1 | inactive | –
COc1ccc(C(=O)Nc2nc3ccccc3c(NCc3ccccc3)c2C#N)cc1 | inactive | –
CCCCCCCCCC[N+](C)(C)[O-] | inactive | –
CCCCc1nc2cccnc2n1Cc1ccc(-c2ccccc2-c2nnn[nH]2)cc1 | inactive | –
O=C1CCCCC1 | inactive | –
O=C(NS(=O)(=O)/C=C/c1cccs1)c1ccc(F)cc1Br | inactive | –
Cc1ccc(C(C)(C)C)c(O)c1 | – | 33.9 µM (active)
O=C(O)CC(O)(CC(=O)O)C(=O)O | inactive | –
Cc1c(C)c2c(c(C)c1O)CCC(C)(COc1ccc(CC3SC(=O)NC3=O)cc1)O2 (centres undefined) | inactive | –
CCCCCCC(CCCCCCCCCCC(=O)OCC(COC(C)=O)OC(C)=O)OC(C)=O (centres undefined) | inactive | –
NC1CCCCC1 | inactive | –
O=C(N[C@@H](c1ccccc1)[C@@H]1CCCCN1)c1cccc(C(F)(F)F)c1Cl | inactive | –
CCc1nc(N)nc(N)c1-c1ccc(Cl)cc1 | inactive | –
CN(C)CCCN(C)CCCN(C)C | inactive | –
COc1ccc(OC(F)(F)F)cc1CN[C@H]1CCCN[C@H]1c1ccccc1 | inactive | –
CC1(C)C(=O)NC(=O)N1CO | inactive | –
NC(=Nc1ccccc1)Nc1ccccc1 | inactive | –
Nc1nc(=S)c2[nH]cnc2[nH]1 | inactive | –
O=Cc1ccccc1C=O | inactive | –
CCCCCCCCCCCCCCOS(=O)(=O)O | inactive | –
CS(=O)(=O)c1ccc([C@@H](C[C@H]2CCC(=O)C2)C(=O)Nc2cnccn2)cc1Cl | inactive | –
Oc1ccc(O)cc1 | inactive | –
CCC(C)N(C)C(=O)c1cc2ccccc2c(-c2ccccc2Cl)n1 (centres undefined) | inactive | –
O=[Si]=O | inactive | –
CN(C)C(=O)NC1(c2ccccc2)CCN(CCC[C@]2(c3ccc(Cl)c(Cl)c3)CCCN(C(=O)c3ccccc3)C2)CC1 | – | 2.97 µM (active)
CCCCCCCC(=O)OC | inactive | –
OCC(CO)n1cnc(-c2ccc(F)cc2)c1-c1ccnc(Oc2ccccc2)n1 | inactive | –
